About 1,700 (0.52%) of roughly 330,000 compounds were called active. This is one part of a sample in which actives are shown more often than they occur. Rule as the data show it: active = inhibition above about 50%; inactive = the rest.
Assay: inhibitors of induced NF-kB luciferase reporter, primary screen, TCR NF-kB activation inhibitor project, cell-based, luminescence, uHTS (AID 435003)
Conditions: at 4 µM, active compounds read high; NF-kB luciferase reporter unless noted
In the case of `CCCCCCCCCCCCn1ccc(=N)cc1`, the inhibition is reported as 94.2% (active). In the case of `Cc1cc(N2C(=O)C3CCCN3C2c2ccc(Cl)c(Cl)c2)no1` (stereo not given), the inhibition is reported as -12.8% (inactive). With `CCOc1ccc(-c2cc(C)[n+](CCN(CC)CC)c(-c3ccc(OCC)cc3)c2)cc1` the inhibition was 72.8% (active). For `CN1CCN(/N=C/c2c[nH]c3ccccc23)CC1`, the inhibition was -15.1% (inactive). With `O=C(CCNS(=O)(=O)c1ccccc1)Nc1ccc(Cl)cc1C(=O)c1ccccc1` the inhibition was -5.78% (inactive). For `Cc1nn(Cc2ccccc2Cl)c(Cl)c1C(=O)OC(C(=O)NC(N)=O)C(C)C` (stereo not given), the inhibition was 11.3% (inactive). In the case of `COc1ccccc1C1=NCc2nnc(CSC)n2-c2ccc(Cl)cc21`, the inhibition is reported as -5.97% (inactive). For `C[C@]12CC[C@H](O)C[C@H]1CC[C@@H]1C2CC[C@]2(C)[C@@H](C3=CC(=O)OC3)[C@@H](O)C[C@]12O` (stereo not given in full), the inhibition was 79.5% [Jurkat, PMA/ionomycin-induced NF-kB luciferase reporter] (active). With `C[C@]12CCC3C(CC[C@H]4C[C@@H](O)CC[C@]34C)C1C[C@@H](O)[C@H]2O` (stereo not given in full) the inhibition was -3.46% (inactive). For `O=C(c1cc2nc(-c3ccccc3)cc(-c3ccccc3)n2n1)N1CCC2(CC1)OCCO2`, the inhibition was -2.97% (inactive). With `C[C@]12CCC3C(CC[C@H]4C[C@@H](O)CC[C@]34C)C1CC[C@@H]2O` (stereo not given in full) the inhibition was 10.7% (inactive). In the case of `Cc1cc2ccccn2c1C(C[N+](=O)[O-])c1c(F)cccc1Cl` (stereo not given), the inhibition is reported as 71.3% (active). In the case of `O=C(NCC(c1cccnc1)N1CCN(c2ccccc2)CC1)Oc1ccccc1` (stereo not given), the inhibition is reported as 10.4% (inactive). For `CN1CCc2cc3c(cc2[C@H]1[C@@H]1OC(=O)c2c1ccc1c2OCO1)OCO3`, the inhibition was 5.76% [Jurkat, PMA/ionomycin-induced NF-kB luciferase reporter] (inactive). For `c1ccc(C2NCc3ccccc3-n3cccc32)cc1` (stereo not given), the inhibition was 10.4% (inactive). In the case of `COc1ccc(N2C(=O)/C(=C/c3ccco3)C(=O)NC2=S)cc1`, the inhibition is reported as 1.64% (inactive). For `CNC(=O)O/N=C(\N)Cc1csc2ccc(Cl)cc12`, the inhibition was -0.793% (inactive). For `CCOC(=O)C1(Cc2ccc(Cl)cc2)CCN(C(C)CCn2cccn2)CC1` (stereo not given), the inhibition was -3.65% (inactive). With `CCN(CC)P(=O)(Oc1cccc(C)c1)N(CC)CC` the inhibition was 4.24% (inactive). With `COC(=O)[C@@H]1C(OC(=O)c2ccccc2)CC2CCC1N2C` (stereo not given in full) the inhibition was -16.7% (inactive).

Reference: PubChem BioAssay AID435003 (Sanford-Burnham Center for Chemical Genomics, 2010)
